Drawing on PubChem BioAssay (NCI), this text covers growth for 26 molecules.

Each structure is given as a SMILES string. The panel holds about 83,000 compounds, 20% with a hit somewhere; the sample as a whole holds those more often.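 In brief: 96-well plates, 48 h treatment, single concentration, percent growth endpoint.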 Active and inactive are the calls of the source. The calls were made as follows: active = growth percent below 10; inactive = the rest.

For this experiment, the system named is NCI-H522 lung. The experiment is described as follows: NCI-60 one-dose screen, 48 h (100 = growth as untreated, 0 = no growth, -100 = all killed). As to conditions: 10 µM unless noted.
For the molecule `S=c1[nH]nc(CSc2ncnc3c2c(-c2ccccc2)cn3-c2ccc(Cl)cc2)o1`, the growth was 89.5% (inactive).
The result for `COc1c(Cl)cc(Cl)cc1Cl` reads 103% (inactive); that for `COc1ccc(-c2nn(-c3ccccc3)cc2/C=C/C(=O)OCc2cn(-c3ccc(F)c(Cl)c3)nn2)cc1`, 65.2% (inactive).
The result for `COc1ccc2c(c1)C(=O)/C(=C/c1cccc(OCC(=O)Nc3nc4c(s3)CCCC4)c1)O2` reads -50.3% (active); that for `CCN(CC)CC(C)Nc1ccc([N+](=O)[O-])c2sc3ccccc3c(=O)c12` (stereo unspecified), 0.683% (active); that for `Cc1nn(-c2ccccc2)c2nc(C)n(-c3ccc(Br)cc3)c(=O)c12`, -14.1% (active).
The result for `OC(c1cc(-c2ccccc2)nc2ccc(Cl)cc12)C1CCCCN1` (stereo unspecified) reads 59.7% (inactive).
For `COc1ccc(S(=O)(=O)NCCNc2nccc(-c3c(-c4cccc([N+](=O)[O-])c4)nc4sccn34)n2)cc1`, the growth is 86% (inactive).
For `COc1ccc(Cl)cc1Nc1nc(C(F)(F)F)ccc1C(=O)N/N=C/c1cccnc1`, the growth was 29.3% (inactive).
For `COc1ccc(-c2nn(-c3ccccc3)cc2/C=C2\SC(=O)NC2=O)cc1` the value was 81.6% (inactive).
The result for `Cc1ccc2c(c1)C(=O)c1c-2c(OCCCN(C)C)nc2ccccc12` reads -11% (active); that for `Cc1ccc(-c2nc(/C=N/Nc3cc(C)nc4ccc(Br)cc34)c(C)o2)cc1`, -67.1% (active); that for `CCCCNP1(NCCCC)=NP(NCCCC)(NCCCC)=NP(NCCCC)(NCCCC)=NP(NCCCC)(NCCCC)=N1`, 7.68% (active).
For `COc1ccc(-n2cc(-c3ccccc3)c3c(SCC(=O)N/N=C/c4ccc([N+](=O)[O-])cc4)ncnc32)cc1` the value was 91.5% (inactive); for `Nc1cccc(-c2nc3sccn3c2-c2ccnc(NCCCNS(=O)(=O)c3ccc(C(F)(F)F)cc3)n2)c1`, 8.73% (active).
Turning to `CCN(CC)CC(O)c1cc(-c2ccc(Cl)cc2)nc2c(C)c(Cl)ccc12` (stereo unspecified), the growth was -76% (active).
As to `O=C1/C(=C/c2ccc(F)cc2)CN(C(=O)CCN2CCC(=NO)CC2)C/C1=C\c1ccc(F)cc1`, the growth was -72.6% (active).
For `CC(C)C1=C[C@@]23CC[C@@H]4[C@](C)(CCC[C@@]4(C)C(=O)OCC#CCN4CCCC4)[C@H]2C[C@@H]1[C@H]1C(=O)OC(=O)[C@H]13` the value was 78.7% (inactive); for `Cc1ccc2c(c1)C(=O)/C(=C/c1ccc(OCC(=O)c3ccccc3)cc1)O2`, 89.2% (inactive).
For `Cc1ccc2c(c1)n([O-])c1cc(Cl)ccc1[n+]2=O` the value was 89.2% (inactive).
For `COc1ccccc1/C=C(/C(=O)c1ccccc1)c1ccccc1` the value was 106% (inactive).
For `COc1nc2c(cc1S(=O)(=O)c1ccccc1)CCc1c-2cnn1-c1ccc(Cl)cc1`, the growth is 81.1% (inactive).
The result for `CNc1cc2nc3cc(NC)c(C)cc3cc2cc1C` reads -2.17% (active); that for `Nc1c(C(=O)Nc2ccccc2)sc2nc3c(cc12)CN(CCc1ccccc1)CC3`, 86.1% (inactive).
The result for `CC(C)[C@@H]1CC[C@]2(C(=O)NCCCCN=C(N)N)CC[C@]3(C)[C@H](CC[C@@H]4[C@@]5(C)CCC(=O)C(C)(C)[C@@H]5CC[C@]43C)[C@@H]12` reads 19.5% (inactive).
The result for `CCOC(=O)c1cnc2ccc(Br)cc2c1Nc1cccc(S(=O)(=O)NC)c1` reads 83.6% (inactive).
